Screening results: PubChem BioAssay, Broad Institute
aSyn 5UTR act = Activators via SNCA 5'UTR binding, MLPCN | alpha-synuclein 5'UTR reporter, activators screen | activity score, % (tested at 7.5 µM), hits read low | 7.1% of 300,000 active | AID 1814; in the data active = activity score below about -60%
* marks the source's active call; other numbers are inactive results. Not all results are given here.

SMILES | aSyn 5UTR act
O=C(Nc1ccccc1)N1CC=C(c2ccc(F)cc2)CC1 | -167.3*
CSc1ccccc1-c1nnc(-c2ccc(C)cc2)o1 | -105.8*
Cc1ccc(NCCC(=O)c2ccc(Cl)cc2)cc1C | -99.1*
O=C(NC1CC(=O)c2sccc21)c1ccc(Cl)cc1Cl (stereo not given) | -86.6*
Cc1ccc(C(=O)NC(=S)NCC2CCCO2)cc1Br (stereo not given) | -154.6*
CCN1C(=O)/C(=C/C=C2\C=CN(CC)c3ccccc32)SC1=S | -80.0*
O=C(c1cnn2cccnc12)N1CCN(c2ccccc2)CC1 | -64.4*
O=C(NCCc1ccc(F)cc1)c1coc(=O)c(Br)c1 | -64.5*
O=C(CSc1ncnc2c(-c3ccc(Cl)cc3)nsc12)c1ccccc1 | -97.8*
Clc1ccc(/C(Cc2nc3ccccc3[nH]2)=N\Nc2ccccc2)cc1 | -115.1*
C[n+]1c2n(c3ccccc31)N=C(c1cc(C(C)(C)C)c(O)c(C(C)(C)C)c1)CS2 | 68.5
CC1CCN(Cc2c(C(=O)N/N=C/c3cc(Br)ccc3O)nnn2-c2nonc2N)CC1 | 77.1
C(=N\NC1=Nc2cccc3cccc1c23)/c1cccnc1 | -258.4*
c1ccc(CCc2nc(-c3ccccc3)no2)cc1 | -192.0*
CC(C)(C)c1ccc(/C=C/C(=O)Nc2nncs2)cc1 | -87.9*
Cc1nnc(NC(=O)c2cc3ccccc3o2)s1 | -81.5*
Cc1cc(C(=O)CS(=O)(=O)c2ccc(F)cc2)cc(C)c1O | -80.0*
Cc1ccc(C(=O)Nc2ccc3ncccc3c2)cc1 | 84.1
Cc1ccc(S(=O)(=O)Nc2cccc(C(=O)NCc3cccnc3)c2)cc1F | -72.6*
Cc1ccc(C2Cc3cc(O)c(O)cc3CN2)cc1 (stereo not given) | 89.0
Fc1cccc(/C=N/Nc2ncnc3nc[nH]c23)c1 | -92.7*
O=C(/C=C/c1ccco1)NC(=S)Nc1ccccc1 | -104.4*
COc1ncnc2c1oc1ccccc12 | -71.0*
Cc1ccc(/C=C2\SC(=S)N(CC3CCCO3)C2=O)o1 (stereo not given) | -68.0*
Cn1c(SCc2ccccc2)nnc1-c1c[nH]c2ccccc12 | -106.9*
SMILES | aSyn 5UTR act
CCn1c2ccccc2c2nnc(SCC(=O)Nc3ccc4c(c3)OCO4)nc21 | -96.0*
CCN1/C(=C\C=C2\C(=O)N(C)C(=S)N2C)Sc2ccccc21 | -81.2*
C#CCSc1nnc(-c2ccc(OC)cc2)o1 | -266.2*
CCCCOC(=O)N/N=C/C=C/c1ccccc1 | -87.5*
COc1cccc(CNc2cnc3ccccc3c2)c1O | -218.5*
COc1ccc2cc(-c3[nH]ncc3CN3C[C@@H]4CCC[C@H]3C4)ccc2c1 | -78.2*
O=C(Nc1cccc(Cl)c1)Nc1nccs1 | -158.9*
O=C(Nc1nnc(SCc2ccccc2F)s1)C1=COCCO1 | -117.2*
Cc1occc1C(=O)N/N=C/C(Br)=C\c1ccccc1 | -108.0*
CCN(CC)c1ccc(C2Nc3cccc4cccc(c34)N2)cc1 | -171.1*
COc1cc(/C=N/NC(=S)NC2CC3CC2C2C=CCC32)ccc1O (stereo not given) | -116.1*
N#CC(C#N)=Cc1c(N2CCN(c3ccccc3)CC2)nc2ccccn2c1=O | -72.1*
Cc1ccc(-c2cnn(-c3cccc(C(F)(F)F)c3)c2N)cc1 | -147.1*
Cc1cnc(NC(=O)c2ccc(OCC3CCCO3)cc2)s1 (stereo not given) | 79.1
CCOc1ccc(-c2n[nH]c(C(=O)NN)c2C)cc1 | -72.8*
N#CC(C(=O)C12CC3CC(CC(C3)C1)C2)c1nc2ccccc2[nH]1 (stereo not given) | -73.7*
N/C(=N\OC(=O)c1ccc2c(c1)OCO2)c1cccc([N+](=O)[O-])c1 | -132.7*
O=C(O)c1ccc2cc(-c3ccccc3)[nH]c2c1 | 65.7
COc1cccc(/C=N/NC(=O)c2ccc(N3CCCC3=O)cc2)c1 | -112.3*
COc1cc(C(=O)OCC#N)ccc1OCc1c(C)noc1C | -66.4*
Cn1c(-c2ccc3ccccc3n2)nc2cnccc21 | -74.3*
O=C(Nc1ccccc1)c1cc2n(n1)C(C(F)(F)F)CC(C1CC1)N2 (stereo not given) | -167.8*
O=C(Nc1ccc2c(c1)oc1ccccc12)C1CC1 | -138.3*
Cc1cc(NC(=O)C(=O)c2cn(C)c3ccccc23)no1 | -71.7*
FC(F)(F)c1cc(-c2ccco2)nc(N2CCN(c3ccccc3)CC2)n1 | -65.1*
SMILES | aSyn 5UTR act
Cc1ccc(C2=NN=C(NC(=O)CSc3nnc4c5ccccc5n(C)c4n3)SC2)cc1 | -99.2*
O=C(Nc1ccc(N2CCCCC2)cc1)c1cncc(Br)c1 | -128.4*
O=C(CSc1cccs1)Nc1ccc2ccccc2c1 | -125.7*
O=c1nc(/C=C/c2ccc(-c3ccc(F)cc3)o2)cc(C(F)(F)F)[nH]1 | -62.5*
COc1cc(-c2nc3ccc(N4CCN(C)CC4)cc3[nH]2)cc(OC)c1OC | -101.8*
CCCOc1ncnc2c1[nH]c1ccc(OC)cc12 | -130.3*
CCOC(=O)c1sc2nc(NC(=O)C(C)(C)C)sc2c1C | -134.6*
CC(=O)COC(=O)c1ccc2noc(-c3ccccc3)c2c1 | -78.0*
Cc1cccc(-n2ncc3c(NCCCN4CCCC4=O)ncnc32)c1 | -143.1*
Cc1c(Cl)cccc1Nc1nc(N)nc(CSc2ncccn2)n1 | -77.5*
Cc1sc(NC(=O)c2cccs2)nc1-c1ccccc1 | -199.2*
c1ccc2[nH]c(CSc3nc4ccccc4o3)nc2c1 | -77.7*
COc1ccc(C(=O)c2oc3ccc(OC)cc3c2N)cc1 | -166.5*
